Source: PubChem BioAssay
FBPA Giardia inh = Giardia lamblia aldolase inhibition | A8B2U2 | purified Giardia FBPA | Potency, µM (titrated, usually from 59.6 µM), without a hit: at the top dose activity, negative = inhibition, usual class: inhibitors | 0.71% of 290,000 active | AID 2451; also: potency is read from the fitted curve at half-maximal effect; % is scaled to controls: 0 for no effect and ±100 for the full control effect; nearly all actives have a fitted effect of over 55% in size
Target sequence (A8B2U2 whole entry, looked up): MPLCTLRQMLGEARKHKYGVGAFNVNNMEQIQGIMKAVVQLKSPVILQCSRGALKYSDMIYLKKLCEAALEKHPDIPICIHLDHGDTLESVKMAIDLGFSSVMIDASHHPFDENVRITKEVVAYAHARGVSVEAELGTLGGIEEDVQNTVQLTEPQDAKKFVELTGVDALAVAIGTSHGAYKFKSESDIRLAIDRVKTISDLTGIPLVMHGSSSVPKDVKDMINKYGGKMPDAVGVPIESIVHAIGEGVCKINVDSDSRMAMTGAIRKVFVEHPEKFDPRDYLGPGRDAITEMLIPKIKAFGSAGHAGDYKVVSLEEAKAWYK
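40 nM FBPA preincubated 10 min at RT with compound (up to 57.5 uM final), then substrate plus GAPDH/TPI/NAD/arsenate coupling and diaphorase/resazurin added. Fluorescence read after 20 min at RT, 525/598 nm.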
TbPYK inhibitor = blocks Trypanosoma brucei pyruvate kinase | 0.12% of 410,000 active | Potency, µM (titrated, usually from 76.8 µM), inactives show at the top dose activity, negative = inhibition, hits mostly inhibitors | Q57TT1 | TbPYK enzyme, Kinase-Glo Plus ATP luminescence, 45 min; also: potency is read from the fitted curve at half-maximal effect; % is scaled to controls: 0 for no effect and ±100 for the full control effect; nearly all actives have a fitted effect of over 50% in size
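Screened from lowest to highest concentration, compounds were pinned into TbPYK/substrate mixtures, and ADP (130 uM final) was added. Plates sat at room temperature for 45 min prior to Kinase-Glo Plus detection by luminescence.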
CHX counter = counter-screen hit for Shiga toxin inhibitors, cycloheximide; max response, %; AID 2314; cell reporter, cycloheximide protein synthesis inhibition counterscreen; 12% of 300,000 active; in the data active = max response mostly above about 13%, no sharp cut-off; inactive = mostly below about 14%; also: read at 38.3 µM for the half of the compounds with a filed dose; 0% is about no effect
LmPK inhibitor = blocks Leishmania mexicana pyruvate kinase activity | Q27686 | purified LmPK, Kinase-Glo ATP luminescence, 1 h | Potency, µM (highest dose often 57.5 µM), without a hit: top-dose activity change, negative = inhibition, hits mostly inhibitors | 0.37% of 290,000 active; also: potency is read from the fitted curve at half-maximal effect; % is scaled to controls: 0 for no effect and ±100 for the full control effect
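Purified LmPK (0.1 nM) with 0.5 mM PEP and 0.1 mM ADP in imidazole buffer pH 7.2 with MgCl2/KCl, 1 h at room temperature. ATP formed was read by luciferase luminescence and normalized to no-enzyme and uninhibited controls.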
RE007 growth inh = less growth of the S. pombe RE007 Vpr strain | S. pombe RE007 Vpr strain, BacTiter-Glo ATP luminescence, 24 h | Potency, µM (titrated, usually from 92.2 µM), without a hit: top-dose activity change, negative = less growth, usual class: inhibitors | 0.21% of 360,000 active; active = well fitted falling curve with a large enough effect; inconclusive = small, poorly fitted or top-dose-only effect; inactive = no such curve, though single readings can be large or run the other way; also: potency is read from the fitted curve at half-maximal effect; % is scaled to controls: 0 for no effect and ±100 for the full control effect; nearly all actives have a fitted effect of over 50% in size
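Fission yeast RE007 carrying one integrated HIV-1 vpr copy, seeded at OD 0.01 in PMG+AL medium with 23 nL pinned compound. Grown 24 h at 30 degrees; viability read by BacTiter-Glo luminescence after 5 min.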
Shiga toxin inh = Shiga toxin inhibition. inhibition, % at 38.7 µM. Vero cells, Shiga toxin protein synthesis inhibition reporter. 9.2% of 290,000 active; in the data active = inhibition mostly above about 28%, no sharp cut-off; inactive = mostly below about 43%; also: 0% is about no effect
Starred values were filed as active, the others as inactive; u = inconclusive; x = no result shown; ! = a repeat was not active; [ ] = another dose, or the depositor's remark. The entries come from a sample that favours hits as a whole. Unless noted, calls follow the shape of the dose curve; as a rule, active = well fitted curve in the direction sought with a large enough effect; inconclusive = small, poorly fitted or top-dose-only effect, or another doubt; inactive = no such curve, though single readings can be large; an effect the other way counts as inactive or inconclusive.

SMILES | FBPA Giardia inh | TbPYK inhibitor | CHX counter | LmPK inhibitor | RE007 growth inh | Shiga toxin inh
CSCC[C@H](NC(=O)[C@H](CC(C)C)NC(=O)CNC(=O)[C@H](Cc1ccccc1)N(C)C(=O)[C@H](Cc1ccccc1)NC(=O)[C@H](CC(=O)O)NC(=O)[C@@H](N)CC(=O)O)C(N)=O | -5% | x | -10 | x | x | -9
O=C(NN=C1CCCCCC1)NC1CCCCC1 | -1% | -4% | 30* | 0% | -4% | 51*
Cc1cccc(NC(=O)Cc2noc3ccccc23)c1C | 5% | 1% | 22 | 0% | 31% | 34*
O=C(CCC(=O)Nc1ccccc1)N/N=C/c1ccncc1 | -25% | 1% | 23* | -2% | -1% | 5
CC(=O)Nc1c(C(=O)O)oc2ccccc12 | 12% | -13% | 24* | 0% | -3% | 41
O=C1C[C@H]2[C@H](CO)[C@@H](OC(=O)c3ccc(-c4ccccc4)cc3)C[C@H]2O1 | 4% | -3% | 50* | -5% | 4% | 109*
CC(C)(C)NC(=O)c1cc2c(ccc3ccccc32)oc1=O | 1% | 3% | 27* | 2% | -8% | x
CC(=O)Nc1ccn(C2OC(C(COC(C)=O)NC(=O)C(CCCCNC(=O)OCc3ccccc3)NC(=O)OC(C)(C)C)C(OC(C)=O)C2OC(C)=O)c(=O)n1 (stereo not drawn) | 3% | x | 6 | x | x | -5
Cn1ncc2c(NCc3ccccc3)ncnc21 | 2% | 5% | 13*! | 10% | 8% | 8
CCN(CC)c1ccc(/C=C2\NC(=O)NC2=O)cc1 | -9% | -5% | 14 | 2% | 10% | 24
COc1ccc(C/C(N)=N/OC(=O)c2ccc(Cl)cc2)cc1 | 7% | 2% | 21* | 5% | -7% | 55*
CC(C)CO/N=C1/[C@H]2O[C@@H]2[C@@H](O)[C@H]2[C@H]1CCn1c(=O)n(Cc3cc4c(cc3Cl)OCO4)c(=O)n12 | 3%[12.9 µM] | x | x | x | x | x
COc1ccc(CCNC(=O)c2nnn(-c3ccccc3OC)c2N)cc1OC | -1% | -6% | -2 | 0% | 11% | -2
CN(C)CCCN(C(=O)c1ccc(S(=O)(=O)N(C)C)cc1)c1nc2cc3c(cc2s1)OCO3 | 0% | -4% | 8 | 3% | -13% | 14
Cc1cc(C)cc(NC(=O)C2CCN(S(=O)(=O)c3cn(C)cn3)CC2)c1 | x | -4% | x | x | x | x
CCCS(=O)(=O)NCCc1csc2nc(-c3ccc(OC)cc3)nn12 | x | 1% | x | x | x | x
O=C(Cn1ccc(C(F)(F)F)n1)N/N=C/c1ccc2c(c1)OCO2 | 4% | -9% | 37* | -6% | 43% | 122*
O=C(CCl)Nc1c(C(=O)Nc2ccc3c(c2)OCCO3)oc2ccccc12 | x | -4% | 69* | -5% | -3% | 84*
CCC(C)N1CC(O)=C(c2nc3ccccc3[nH]2)C1=N (stereo not drawn) | -5% | -2% | 19 | -1% | 4% | 84*
CCOC(=O)/C=C/C(=O)Nc1nccs1 | 8% | 5% | 15* | 2% | -29% | 19
O=C(NCc1ccccc1Cl)c1ccc2ccccc2n1 | -2% | 1% | 52* | 8% | -8% | 86*
CCOC(=O)c1cccc(NC(=O)c2cc3ccccc3o2)c1 | -3% | 3% | 49* | -1% | u | 57*
CC(=O)c1ccc(N2CCN(c3ncnc4c3nc3n4CCCC3)CC2)cc1 | x | -4% | x | x | x | x
CCC(Cn1nnc2ccccc2c1=O)NC(=O)Nc1cc(C)cc(C)c1 (stereo not drawn) | x | -1% | x | x | x | x
CCCCn1c(NCc2cc(Br)ccc2O)nc2ccccc21 | x | -2% | x | x | x | x
SMILES | FBPA Giardia inh | TbPYK inhibitor | CHX counter | LmPK inhibitor | RE007 growth inh | Shiga toxin inh
COc1ccc(Cl)cc1C(=O)O/N=C(\N)c1ccccn1 | 11% | 0% | 41* | 0% | -1% | 60*
Cc1cccc(N2CCN(C(=O)C3CCCN(S(=O)(=O)c4ccc(Br)s4)C3)CC2)c1C (stereo not drawn) | x | -6% | x | x | x | x
COc1ccc(CN2CCC(C(N)=O)CC2)cc1OCc1ccccc1 | u | 15% | -2 | 1% | -13% | -4
COc1ccc(/C=C/C2=NN(C)C(=O)CC2)cc1 | 1% | -17% | 34* | -6% | -21% | 54*
CCOc1ccc(NC(=O)c2ccc(NC(=O)N3CCSc4ncccc43)cc2)cc1 | x | -1%[15.4 µM] | x | x | x | x
CC(=O)C(Sc1nc(N(C)C)nc(N(C)C)n1)C(=O)Nc1ccccc1 (stereo not drawn) | 13% | -5% | 12 | -1% | 3% | 27
O=C(CSc1nnc(-c2c[nH]c3ccccc23)o1)NCC1CCCO1 (stereo not drawn) | x | 11% | x | x | -9% | x
COc1ccc2nc(/N=C/c3cccc(OC)c3O)sc2c1 | 20% | -4% | 26* | -18% | -14% | 26
Cc1ccc(-c2nsc(SCC(=O)NCC3CCCO3)n2)cc1 (stereo not drawn) | 5% | -6% | 19 | 0%[11.5 µM] | 12% | 56*
COc1ccc(N(CC(=O)NCc2ccccc2)S(C)(=O)=O)cc1 | 27% | 8% | 31* | 0% | 11% | 52*
O=C(NCc1nc2ccccc2[nH]1)C1=C[C@H](c2ccccc2)C[C@H](OCc2ccc(CO)cc2)O1 | -30% | 4% | 15* | 1% | 8% | 29
COC(=O)N/N=C1\CCCc2ccccc21 | -2% | -8% | -3 | -5% | 2% | 1
Cc1ccc(NC(=O)c2cc(S(=O)(=O)N3CCc4ccccc43)ccc2F)cc1Cl | x | -2% | x | x | x | x
O=C(Nc1nc2ccccc2[nH]1)c1ccc(Cl)cc1 | 13% | -15% | 8 | -16% | u | 18
O=C(c1ccncc1)N1CCC[C@@]2(CCN(Cc3cc(C(F)(F)F)cc(C(F)(F)F)c3)C2)C1 | -11% | 1% | x | x | x | x
COC(=O)Cn1c(=NC(=O)c2ccc([N+](=O)[O-])s2)sc2cc(Br)ccc21 | 2% | x | 15* | -2% | x | 39
O=[N+]([O-])c1ccc(-c2cn3c(n2)CCC3)cc1 | 4% | -1% | 57* | -8% | -25% | 104*
COc1cc(NC(=O)c2cccs2)c(C(=O)OCC(=O)c2cc(C)n(-c3ccc(F)cc3)c2C)cc1OC | 6% | 0% | 123* | 1% | -4% | 98*
O=C(c1cc(F)ccc1F)C1CCCN(C(=O)c2ccc3nccnc3c2)C1 (stereo not drawn) | -3% | 0% | 22* | 1% | 4% | 31*
O=C(CSc1nnnn1-c1ccc2c(c1)OCCO2)OC1CCCCC1 | -1% | 1% | 34* | 4% | -11% | 102*
N/C(=N\OC(=O)C(c1ccccc1)c1ccccc1)c1ccccn1 | 0% | 2% | 22* | 4% | 2% | 49*
Cc1ccc(/C(N)=N/OC(=O)/C=C/c2ccccc2)cc1 | 2% | -2% | 23* | 0% | -24% | 55
CN(C(=O)c1cccc(NC(=O)Cc2cccc(NC(=O)C3CCCN(C(=O)c4ccccc4)C3)c2)c1)C1CCC1 (stereo not drawn) | x | -4% | x | x | 0% | x
Nn1c(SCC(=O)Nc2ccc3c(c2)OCCO3)nnc1-c1cccnc1 | 0% | 2% | -2 | -2% | 29% | 9
CCOC(=O)N/N=C/c1c(C)nn(-c2cccc(C(F)(F)F)c2)c1Cl | 0% | -2% | 13* | 2% | 18% | 35
OC(CNc1ncnc2sccc12)c1ccccc1 (stereo not drawn) | 9% | -6% | 25* | 0% | 0% | 84*
Cc1ccc(C(=O)Nc2nc(-c3ccc(F)cc3)cs2)o1 | 6% | 3% | 42* | -3% | u | 92*
Cc1ccc(C(=O)Nc2ccc3nc(C)sc3c2)o1 | x | 4% | x | x | -16% | x
